Consider four molecules from PubChem BioAssay.

A short description of experiment [1]: P. berghei load reduction in hepatocytes – cell-based, HepG2, luciferase luminescence, HepG2 viability, primary screen (AID 624349; in the data active = parasite load remaining mostly below about 12%, no sharp cut-off; inactive = mostly above about 10%;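 also: 100% = mean of DMSO negative control wells on the same plate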). The settings on record: P. berghei liver stage in HepG2, luciferase luminescence, concentration not given here; parasite load remaining: stronger effect = lower value; viability: measured here: HepG2 viability without parasites.
Experiment [2] is described as follows: Wnt pathway potentiators raising nuclear beta-catenin – imaging, WNT3A-conditioned medium, mouse C2C12, NPC library, primary screen (AID 1117326; in the data active = nuclear beta-catenin stimulation mostly above about 4.2%, no sharp cut-off; inactive = mostly below about 10%). The settings on record: stronger effect = higher value.
Experiment [3] in a line: stimulators of insulin release from INS-1E, primary screen, cell-based, 5 mM glucose, NPC library (AID 1117329;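 active = compound raises insulin release from rat beta cells at 5 mM glucose, no numeric limit stated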). The settings on record: rat INS-1E insulin secretion, at 10 µM, stronger effect = higher value.
Experiment [4] is described as follows: growth inhibition of GSK3B-pretreated HCT116 cells – cell-based, CellTiter-Glo, 0.2 to 20 µM (AID 1117336;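 active = compounds lowering colon cancer cell viability after pretreatment blocking the GSK3B kinase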). Conditions: HCT116 viability after GSK3B inhibitor, at 20 µM, stronger effect = higher value.
Experiment [5] in a line: inhibition of endothelial tube formation, primary screen, imaging, VEGF stimulated, CD31 staining, tube area, NPC library (AID 1117340;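 active = compound that reduces growth-factor-driven endothelial tube area in a mixed cell culture, no cutoff stated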). Conditions: VEGF-stimulated ADSC/ECFC co-culture, at 10 µM, stronger effect = higher value.
Experiment [6] can be described thus: GLP1 release stimulators, primary, NCI-H716, NPC library (AID 1117341;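 active = compound raises GLP1 secretion from the human gut endocrine cells, with no numeric limit stated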). Conditions: NCI-H716 cells, at 10 µM, stronger effect = higher value.
The nature of experiment [7]: HCT116 colon cancer cell growth inhibition, primary screen, CellTiter-Glo luminescence, NPC library (AID 1117342;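 active = compounds that lower survival of HCT116 colon cancer cells in the luminescence readout, no numeric limit stated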). Conditions: at 20 µM (top of the series).
A short description of experiment [8]: reduced SW480 viability measured with CellTiter-Glo, NPC library, primary (AID 1117343;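 active = compounds that lower viability of the colon cancer cells in the luminescence readout, with no numeric limit stated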). Conditions: CellTiter-Glo luminescence; at 20 µM (top of the series) unless noted.
A short description of experiment [9]: NPC library primary testing for decreased DLD-1 cell viability via CellTiter-Glo (AID 1117346;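 active = compounds that lower survival of DLD-1 colon cancer cells in the luminescence readout, no cutoff given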). The settings on record: DLD-1 viability, CellTiter-Glo luminescence; at 20 µM (top of the series).
Experiment [10] is described as follows: EMT-state selective cytotoxicity in co-culture – imaging, PC-3E GFP, TEM4-18 mCherry, primary screen (AID 1345086;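 active = compounds killing one labelled cell type while sparing the other, by normalised counts and ratio limits, not self-fluorescent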;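 as to all read-outs here: cells exposed to compound for 72 h before imaging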;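 as to red/green cell ratio (normalised): normalised mesenchymal count divided by normalised epithelial count so high means epithelial killing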). The settings on record: PC-3E GFP / TEM4-18 mCherry co-culture, imaging cell counts, at 1 µM; for red/green cell ratio (normalised): actives lie on both sides, counts scaled to control wells, 1 = unselective.
Experiment [11] is described as follows: viability loss with induced miR-34 in A549 – imaging, A549 dox-inducible miR-34, nuclei and caspase counts, primary screen (AID 1347080). Conditions: A549 miR-34 inducible, Hoechst nuclei count, 48 h.
Experiment [12] in a line: MELAS cybrid and Rieske KO viability enhancers – cell-based, MELAS cybrids, Rieske KO mouse fibroblasts, CellTiter-Glo, primary screen (AID 1508586;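 active = mean z-score across replicates of 1.96 or higher in either the MELAS or the Rieske mutant cell line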;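 also: z relative to plate mean and SD of compound and empty wells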). The settings on record: low glucose.
Experiment [13] addresses NAD(+) hydrolase SARM1 (Homo sapiens) (UniProt Q6SZW1). Put plainly: blocking NAD cleavage by SARM1 SAM-TIR – cell lysate, NAD-Glo luminescence (AID 1508614;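 active = compound whose remaining NAD level is above about 45 nM, limit read from the data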;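 also: higher remaining NAD means stronger inhibition of SARM1 NADase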). The settings on record: SAM-TIR HEK293T lysate NADase, at 1 µM, stronger effect = higher value.
Experiment [14] in a line: compounds altering viability of human ES cells (AID 493140; call rule not given here;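 also: cells exposed to compounds for four days before counting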). The settings on record: human embryonic stem cell survival screen; stronger effect = higher value.
[15] abbreviates: measured here: epithelial PC-3E GFP cell survival.
The mark [16] stands for this setting: measured here: mesenchymal TEM4-18 mCherry cell survival.
[17] abbreviates: stronger effect = lower value, cell number ratio, induced over uninduced.
Where [18] appears, read: measured here: relative caspase fold change +Dox/-Dox.
The mark [19] stands for this setting: measured here: total cells with miR-34 induction, stronger effect = lower value.
Setting [20] is: measured here: total cells without miR-34 induction.
The mark [21] stands for this setting: MELAS cybrid survival, CellTiter-Glo 48 h, stronger effect = higher value.
Where [22] appears, read: Rieske KO mouse fibroblast survival, CellTiter-Glo 72 h.

Several values for one entry are separate records, joined by “and”; a condition that tells them apart may be missing. Equal entries are not always repeated. More than one record can exist for a structure, and the calls need not agree. Activity calls are given as the source filed them.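 The calls were made as follows, unless noted: active = compounds whose cell count with miR-34 switched on is under 0.7 times the count with it off; inactive = the rest.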

Chain of NAD(+) hydrolase SARM1 (Homo sapiens) (Q6SZW1 whole entry, looked up): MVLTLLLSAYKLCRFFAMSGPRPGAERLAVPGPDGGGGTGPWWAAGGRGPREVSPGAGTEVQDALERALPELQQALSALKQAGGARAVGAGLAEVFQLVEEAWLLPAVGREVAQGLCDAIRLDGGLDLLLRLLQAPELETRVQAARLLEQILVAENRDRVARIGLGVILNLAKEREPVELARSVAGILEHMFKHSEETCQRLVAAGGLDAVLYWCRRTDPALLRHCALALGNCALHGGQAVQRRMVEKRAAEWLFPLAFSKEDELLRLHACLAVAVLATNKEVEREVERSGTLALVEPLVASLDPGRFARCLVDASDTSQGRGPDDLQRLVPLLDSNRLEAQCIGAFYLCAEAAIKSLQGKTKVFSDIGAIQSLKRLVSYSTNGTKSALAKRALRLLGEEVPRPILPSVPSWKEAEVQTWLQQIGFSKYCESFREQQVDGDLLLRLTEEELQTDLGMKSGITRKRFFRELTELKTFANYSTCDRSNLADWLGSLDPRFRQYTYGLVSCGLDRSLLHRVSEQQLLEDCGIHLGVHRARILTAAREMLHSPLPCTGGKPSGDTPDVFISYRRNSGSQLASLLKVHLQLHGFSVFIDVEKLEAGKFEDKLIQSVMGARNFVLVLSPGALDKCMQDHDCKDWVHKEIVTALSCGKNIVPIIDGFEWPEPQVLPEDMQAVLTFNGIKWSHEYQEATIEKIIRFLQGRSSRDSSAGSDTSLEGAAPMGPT

In the case of `CCCN(CCC)CCc1cccc2c1CC(=O)N2`, the parasite load remaining in [1] was 55.3% (inactive). Besides, in experiment [1], the viability is 102%. For the same molecule, the nuclear beta-catenin stimulation in [2] (at 10 µM) was 2.8% (inactive); in experiment [2] (stimulation, at 2 µM) it was 1.5%. Moreover, the insulin secretion stimulation in experiment [3] was 2.8% (inactive). Besides, the viability decrease in experiment [4] was 8% (inactive). For the same molecule, the tube area decrease in experiment [5] is -10% (inactive). In experiment [6], the GLP1 secretion stimulation is 3.9% (inactive). For the same molecule, the inhibition of viability in experiment [7] was 21.3% (inactive). The viability decrease (inhibition) in [8] was 29.8% (inactive); in [9], 26.9% (inactive). Moreover, the red/green cell ratio (normalised) in experiment [10] was 1.06 (inactive). Also, the values for the normalised cell number in [10] (setting [15]) and in [10] (setting [16]) were 0.99 and 1.05, respectively. Also, the fold change in [11] (setting [17]) is 0.948 (inactive) and 0.94 (inactive) and 0.88 (inactive); in experiment [11] (setting [18]) it was 1.29 and 1.47 and 5.03. For the same molecule, the cell count in experiment [11] (setting [19]) was 9580 and 9680 and 11700; in experiment [11] (setting [20]), 10100 and 10300 and 13300. In addition, the z-score in [12] (setting [21]) is 0.118 (inactive) and -0.361 (inactive); in [12] (setting [22]) it was 0.253 and -0.254. For the same molecule, the remaining NAD in [13] is 10 nM (inactive).

`CCN(C)C(=O)Oc1cccc([C@H](C)N(C)C)c1`: the parasite load remaining in experiment [1] is 32.3% (inactive). For the same molecule, the viability in experiment [1] is 99%. Also, the nuclear beta-catenin stimulation is -0.2% (inactive) in experiment [2] (at 10 µM) and 0.4% in [2] (stimulation, at 2 µM). Moreover, the insulin secretion stimulation in experiment [3] was 6.4% (inactive). Moreover, in [4], the viability decrease is 5.7% (inactive). In experiment [5], the tube area decrease was -0.5% (inactive). Further, the GLP1 secretion stimulation in experiment [6] was 2.5% (inactive). Moreover, the inhibition of viability in experiment [7] is 25.9% (inactive). For the same molecule, the viability decrease (inhibition) is 17.2% (inactive) in experiment [8] and 0.2% (inactive) in [9]. Also, the red/green cell ratio (normalised) in experiment [10] is 1.13 (inactive). Further, the normalised cell number was 1.24 in experiment [10] (setting [15]) and 1.4 in [10] (setting [16]). The results for the fold change in [11] (setting [17]) and in [11] (setting [18]) were 0.884 (inactive) and 1.13, respectively. The cell count was 10100 in [11] (setting [19]) and 11400 in experiment [11] (setting [20]). Also, the z-score in [12] (setting [21]) was -0.629 (inactive) and -0.546 (inactive); in experiment [12] (setting [22]), -0.737 and -0.15.

For the molecule `CCN(CC)C(=O)c1ccc(O)c(OC)c1`, the survival in [14] is 14.3 (inactive). Moreover, the parasite load remaining in experiment [1] was 98.8% (inactive) and 82.6% (inactive) and 34.4% (inactive). For the same molecule, the viability in experiment [1] is 116% and 78.8% and 105%. In addition, the nuclear beta-catenin stimulation is 0.4% (inactive) in [2] (at 10 µM) and -0.5% in [2] (stimulation, at 2 µM). Further, the insulin secretion stimulation in experiment [3] was -1.1% (inactive). Moreover, in experiment [4], the viability decrease was -5.6% (inactive). Besides, the tube area decrease in [5] is 19.7% (inactive). The GLP1 secretion stimulation in experiment [6] is -0.9% (inactive). In experiment [7], the inhibition of viability is -33.9% (inactive). Moreover, the viability decrease (inhibition) in experiment [8] was 107% (active); in experiment [9], -2.25% (inactive). For the same molecule, the red/green cell ratio (normalised) in experiment [10] is 1.01 (inactive). Also, the normalised cell number in [10] (setting [15]) turned out to be 1.04; in experiment [10] (setting [16]), 1.06. The fold change in [11] (setting [17]) is 0.99 (inactive) and 0.899 (inactive) and 0.849 (inactive); in experiment [11] (setting [18]), 1.08 and 1.38 and 3.96. In addition, the cell count was 10300 and 8560 and 11800 in [11] (setting [19]); 10400 and 9520 and 13900 in experiment [11] (setting [20]). Further, the results for the z-score in experiment [12] (setting [21]) and in experiment [12] (setting [22]) were -0.598 (inactive) and -0.406, respectively. The remaining NAD in [13] is 10 nM (inactive).

Consider `COc1cccc2c1C(=O)c1c(O)c3c(c(O)c1C2=O)C[C@@](O)(C(C)=O)C[C@@H]3O[C@H]1C[C@H](N)[C@H](O)[C@H](C)O1`, for which the parasite load remaining in [1] was -58.1% (inactive) and -0.15% (inactive) and 3.79% (active). The viability in experiment [1] was 28.9% and 25.6% and 228%. Moreover, the nuclear beta-catenin stimulation in [2] (at 10 µM) is 61.7% (active); in experiment [2] (stimulation, at 2 µM), 102%. The insulin secretion stimulation in experiment [3] is -0.6% (inactive). The viability decrease in [4] was 65.5% (active). The tube area decrease in [5] is -9.1% (active). Besides, the GLP1 secretion stimulation in experiment [6] was 3.4% (inactive). In addition, the inhibition of viability in experiment [7] was 88.6% (active). The viability decrease (inhibition) in experiment [8] is 127% (active); in experiment [9] it was 93.9% (active). Further, the red/green cell ratio (normalised) in experiment [10] was 2.72 (active). Moreover, the normalised cell number is 0.23 in experiment [10] (setting [15]) and 0.62 in [10] (setting [16]). Moreover, the fold change in experiment [11] (setting [17]) was 0.88 (inactive) and 0.929 (inactive) and 0.993 (inactive); in [11] (setting [18]) it was 0.91 and 1.93 and 1.28. Further, the cell count in [11] (setting [19]) is 2140 and 2610 and 2580; in experiment [11] (setting [20]) it was 2420 and 2800 and 2590. Also, the z-score in experiment [12] (setting [21]) is -1.94 (inactive) and 4.97 (active); in experiment [12] (setting [22]), -1.44 and -0.671. The remaining NAD in experiment [13] is 10 nM (inactive).
